These results are taken from PubChem BioAssay.

For test [1], the system named is XIP peptide (Xip251-270) binding. In words: small-molecule binders of XIP peptide, primary screen, biochemical, small-molecule microarray, fluorescence 635/667 nm, 0.1 µg/mL protein (AID 1182). To be noted: fluorescent protein binding, 635 nm, higher = more signal, called active from +8 up or from −8 down.
A further test has as its system XIP peptide (Xip251-270). The test is described as follows: small-molecule binders of XIP peptide, primary screen, biochemical, small-molecule microarray, fluorescence 635/667 nm, 0.5 µg/mL protein (AID 1183). To be noted: small-molecule microarray binding, fluorescence 635 nm; higher = more signal.
Test [2] can be described thus: Plasmodium falciparum growth inhibition, primary screen, strain 3D7, DAPI fluorescence, 100 nL (AID 1184).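 Note: parasites grown inside human red blood cells in medium with human serum.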 The following applies: P. falciparum 3D7 growth, 3 d, higher = more signal.
Test [3] deals with Homeobox protein Hox-A13 (Mus musculus) (UniProt Q62424). In words: inhibitors of HoxA13-DNA binding, primary screen, biochemical, fluorescence polarization, labeled oligonucleotide (AID 1185). The following applies: 15 min, higher = more signal, called active from +8 up or from −8 down. On the technique in general: In fluorescence polarisation assays a small probe gives low polarisation when free and higher when bound to something large.
Sequence of Homeobox protein Hox-A13 (Mus musculus) (Q62424 whole entry, looked up): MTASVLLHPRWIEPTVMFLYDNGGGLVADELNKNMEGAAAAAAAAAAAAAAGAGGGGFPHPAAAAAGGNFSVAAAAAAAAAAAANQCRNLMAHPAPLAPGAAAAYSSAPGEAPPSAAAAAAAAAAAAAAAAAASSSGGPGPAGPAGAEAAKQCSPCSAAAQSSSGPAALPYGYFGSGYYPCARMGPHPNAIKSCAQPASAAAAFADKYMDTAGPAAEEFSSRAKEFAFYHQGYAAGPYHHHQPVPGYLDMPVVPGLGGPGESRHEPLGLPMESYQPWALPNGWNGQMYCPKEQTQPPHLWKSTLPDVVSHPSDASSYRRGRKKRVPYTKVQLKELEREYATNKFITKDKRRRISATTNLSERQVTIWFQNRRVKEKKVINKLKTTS

Test [4] can be described thus: inhibitors of hydroxyurea-induced Chk1 phosphorylation, primary screen, imaging, HeLa, phospho-Chk1 antibody, percent positive cells (AID 1186). To be noted: hydroxyurea-induced phospho-Chk1 immunofluorescence imaging, higher = more signal.
Test [5] in a line: inhibitors of hydroxyurea-induced Chk1 phosphorylation, primary screen, imaging, HeLa, phospho-Chk1 nuclear intensity (AID 1187). The following applies: hydroxyurea-induced phospho-Chk1 immunofluorescence imaging, higher = more signal.

Structures are written as SMILES. Activity calls are given as the source filed them. Unless noted, the rule behind the calls is not given here.

Turning to `C=CCNC(=O)[C@H]1[C@@H]2C(=O)O[C@@H](c3ccccc3)[C@@H](c3ccccc3)N2[C@@H](c2ccccc2OCCO)[C@]12C(=O)N(C(=O)OCCOC)c1ccc(C#CC3(O)CCCCCC3)cc12`, the composite z-score in test [1] was 0.892 (inactive); in the test with XIP peptide (Xip251-270), 0.712. In addition, the z-score in test [2] is -2.15; in test [3] it was -0.807 (inactive); in test [4], -0.485 (inactive); in test [5], -0.428 (inactive).

For the compound `CCCC[C@@H]1C[C@H]1[C@@H](NC(=O)c1cccs1)c1ccccc1C(F)(F)F`, the composite z-score is 0.269 (inactive) in test [1] and 0.305 in the test with XIP peptide (Xip251-270). Moreover, the z-score in test [2] was -1.27; in test [3] it was 0.322 (inactive); in test [4], -0.0139 (inactive); in test [5], 0.364 (inactive).

With `COCCOC(=O)N1C(=O)[C@@]2(c3cc(C#CC4(O)CCCCCC4)ccc31)[C@H](C(=O)N1CCc3cc(OC)c(OC)cc3C1)[C@H]1C(=O)O[C@H](c3ccccc3)[C@H](c3ccccc3)N1[C@@H]2c1ccc(OCCO)cc1`, the composite z-score in test [1] is 0.402 (inactive); in the test on XIP peptide (Xip251-270) it was 0.62. The z-score is -2.25 in test [2], 2.15 (inactive) in test [3], -0.149 (inactive) in test [4] and -0.247 (inactive) in test [5].

As for `COC(=O)[C@@]1(Cc2ccc(F)cc2)[C@H]2c3cc(C(=O)N(C)C)n(CCc4ccc(OC)c(Br)c4)c3C[C@H]2CN1C(=O)c1ccccc1`, the composite z-score in test [1] is -0.192 (inactive); in the test on XIP peptide (Xip251-270), 0.167. For the same compound, the z-score in test [2] was -1.75; in test [3] it was -5.01 (inactive); in test [4] it was -0.316 (inactive); in test [5], -0.869 (inactive).

Regarding `O=C1C[C@]2(c3ccc([N+](=O)[O-])cc3)C(=O)N(C3CC3)c3cc(CO)ccc3[C@H]2N1CC12CC3CC(CC(C3)C1)C2`, the composite z-score in test [1] was 0.196 (inactive); in the test with XIP peptide (Xip251-270) it was 0.463. The z-score was -1.38 in test [2], -0.902 (inactive) in test [3], -0.0994 (inactive) in test [4] and -0.497 (inactive) in test [5].

As to `CCCN1C(=O)[C@@]2(Cc3ccccc31)N=C(c1ccc(OCCCO)cc1)O[C@H]2c1ccccc1`, the composite z-score in test [1] was 0.468 (inactive); in the test with XIP peptide (Xip251-270), 0.828. Further, the z-score in test [2] is -1.65; in test [3] it was -6.04 (inactive); in test [4], -0.0494 (inactive); in test [5] it was 0.365 (inactive).

For the compound `CC(c1ccccc1)C(O)C1C=CC2C(=O)N(C)C(=O)C2N1Nc1ccccc1` (stereo not drawn), the results for the composite z-score (in test [1]; with XIP peptide (Xip251-270)) were 0.255 (inactive) and 0.726, respectively. Moreover, the z-score in test [2] was 0.139; in test [3] it was -3.9 (inactive); in test [4], 0.378 (inactive); in test [5] it was -0.484 (inactive).

Turning to `[N-]=[N+]=Nc1ccccc1C[C@]1(C(=O)NCCN2CCOCC2)COC(c2ccc(OCCCO)cc2)=N1`, the composite z-score in test [1] was 0.728 (inactive); in the test on XIP peptide (Xip251-270), 0.256. In addition, the z-score is -1.06 in test [2], -6.04 (inactive) in test [3], -0.566 (inactive) in test [4] and -0.17 (inactive) in test [5].

Consider `COc1ccc([Si](C)(C)[C@H]2[C@H](CC(=O)N3CCC[C@H]3CO)O[C@@]3(C(=O)N(Cc4ccc(N5CCOC5=O)cc4)c4ccccc43)[C@@H]2C)cc1`, for which the composite z-score is 0.214 (inactive) in test [1] and 0.719 in the test on XIP peptide (Xip251-270). Moreover, the z-score is -0.738 in test [2], -3.99 (inactive) in test [3], 0.222 (inactive) in test [4] and 0.0857 (inactive) in test [5].

For the compound `COC(=O)[C@@]1(Cc2ccccc2)[C@H]2c3cc(C(=O)N4CCCC4)n(CCc4ccccn4)c3C[C@H]2CN1C(=O)c1ccccc1`, the composite z-score in test [1] is 1.44 (inactive); in the test on XIP peptide (Xip251-270), 0.663. Moreover, the z-score in test [2] was -1.25; in test [3], -5.78 (inactive); in test [4], 0.249 (inactive); in test [5], 0.491 (inactive).

For the compound `CN1C2C=C(CCCO)C(C3C(=O)N(C(N)=O)C(=O)C32)C1C1CC1` (stereo not drawn), the figures for the composite z-score (in test [1]; in the test with XIP peptide (Xip251-270)) were 0.379 (inactive) and -0.0081, respectively. Further, the z-score in test [2] was 1.89; in test [3], -7.09 (inactive); in test [4], -0.25 (inactive); in test [5], 0.161 (inactive).

Turning to `CCCCC(O)C1C=CC2C(=O)N(C)C(=O)C2N1N(c1ccccc1)c1ccccc1` (stereo not drawn), the figures for the composite z-score (in test [1]; in the test with XIP peptide (Xip251-270)) were 0.289 (inactive) and 0.771, respectively. The z-score is 1.01 in test [2], -4.42 (inactive) in test [3], -0.0768 (inactive) in test [4] and -0.691 (inactive) in test [5].

In the case of `CCOC(=O)C[C@H]1[C@H](OC(=O)c2cc3ccccc3oc2=O)[C@@H](NC(=O)c2ccccc2)c2cc(OCCCO)ccc2N1C(=O)c1ccccc1`, the composite z-score is -0.0879 (inactive) in test [1] and 0.283 in the test on XIP peptide (Xip251-270). In addition, the z-score in test [2] is -1.66; in test [3], -1.56 (inactive); in test [4], 0.171 (inactive); in test [5] it was -0.0272 (inactive).

`COC(=O)C1(CC(C)C)C=C2C(=C(c3ccccc3)C(=O)C2C)CN1` (stereo not drawn): the composite z-score in test [1] is -0.213 (inactive); in the test with XIP peptide (Xip251-270) it was 0.758. For the same compound, the z-score in test [2] was -0.104; in test [3] it was -7.47 (inactive); in test [4] it was -0.563 (inactive); in test [5], -1.13 (inactive).

As for `O=C(O)[C@@H]1C[C@@H]2C(=O)N3CCC[C@H]3C(=O)N2[C@@H]1c1ccc(O)cc1`, the composite z-score in test [1] is 0.543 (inactive); in the test with XIP peptide (Xip251-270) it was 0.906. The z-score in test [2] was -1.37; in test [3], 1.66 (inactive); in test [4], 0.959 (inactive); in test [5], 1.08 (inactive).

On to `CC[C@@H]1C=C(C(=O)O)[C@H](c2ccc(C#N)cc2)N1S(=O)(=O)c1ccc(C)cc1`, for which the composite z-score was 0.377 (inactive) in test [1] and -0.172 in the test with XIP peptide (Xip251-270). Also, the z-score in test [2] is 1.91; in test [3], -4.62 (inactive); in test [4], 0.208 (inactive); in test [5], -0.0106 (inactive).

As for `O=C(C1N=C(c2ccc(OCCCO)cc2)N(c2ccccc2)O1)N1CCCCC1` (stereo not drawn), the results for the composite z-score (in test [1]; with XIP peptide (Xip251-270)) were 2.64 (inactive) and 0.814, respectively. The z-score is -0.603 in test [2], -3.7 (inactive) in test [3], -0.216 (inactive) in test [4] and 0.153 (inactive) in test [5].

Regarding `COc1cc(NN2C(C(O)c3cc(OC)c(OC)c(OC)c3)C=CC3C(=O)N(C)C(=O)C32)cc(OC)c1OC` (stereo not drawn), the results for the composite z-score (in test [1]; in the test on XIP peptide (Xip251-270)) were 0.248 (inactive) and 0.438, respectively. Moreover, the z-score in test [2] was -0.354; in test [3], -4.51 (inactive); in test [4], -0.325 (inactive); in test [5], -0.328 (inactive).
